Source: the supplement of paper PMC3842684

What was measured:
[1] = tested on: P. falciparum NF54-pfs16-GFP early (I-III) stage gametocytes; assay: relative % inhibition of viable gametocyte number; higher = more gametocytocidal; conditions: stage: early (I-III) gametocyte, incubation 72 h
Summary of the method: (§1)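 Magnet-isolated NF54 pfs16-GFP gametocytes at early (I/IIa, day 2) or late (day 8) stage were exposed to compound at 5 or 0.5 µM for 72 h at 37°C, 5% CO2, 5% O2, at 10% parasitaemia and 0.1% haematocrit. Elongated GFP objects with MitoTracker Red signal above cut-off were counted as viable by confocal imaging. Relative inhibition was normalised to in-plate vehicle and positive-control wells.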

[2] = tested on: P. falciparum NF54-pfs16-GFP late (IV-V) stage gametocytes; assay: as above; conditions: stage: late (IV-V) gametocyte, incubation 72 h
Summary of the method: as §1

| Compound | relative % inhibition ([1]; 0.5 µM) [%] | relative % inhibition ([1]; 5 µM) [%] | relative % inhibition ([2]; 0.5 µM) [%] | relative % inhibition ([2]; 5 µM) [%] |
| --- | --- | --- | --- | --- |
| COc1cccc(Nc2nc(N)c3ccccc3n2)c1 | -16.5 | -5.49 | 7.14 | 1.59 |
| CCOC(=O)C1=C(C)N=c2sc(=Cc3cc(Cl)ccc3O)c(=O)n2C1c1ccc(OC)cc1 (stereo not drawn) | 105 | 108 | 94.5 | 103 |
| O=C(Nc1ccc(Cl)cc1C(=O)Nc1ccncc1)c1ccc(Cl)cc1Cl | 20.3 | 31.8 | -5.7 | -20.8 |
| CC(C)c1ccc(CNCC(O)c2ccccc2)cc1 (stereo not drawn) | 5.28 | 89.6 | 17.3 | 39.8 |
| CN(C)c1ccc(C(O)(c2ccc(N(C)C)cc2)c2ccc(N(C)C)cc2)cc1 | 81.4 | -12.4 | 102 | 103 |
| CCc1c(C)c(=N)c2ccccc2n1C | -1.08 | 8.52 | -17.1 | -7.51 |
| COc1ccc(CNC2CCN(c3ccc(NC(=O)c4cccc(Cl)c4)cc3)CC2)cc1OC | -12.4 | 79 | -4.13 | -22 |
| CCOC(=O)c1cnc2ccc(Cl)cc2c1NCCCN(C)C | 3.83 | 74.3 | -21.7 | -1.78 |
| COc1cc(C(=O)Nc2nc3c(cc4c5c(cccc53)CC4)s2)cc(OC)c1OC | 5.49 | 13.9 | 12.4 | 5.43 |
| CCN1CCN(Cc2ccc(NC(=O)c3cc4ccc5cccnc5c4[nH]3)cc2)CC1 | 21.1 | 59.1 | -6.9 | 3.45 |
| COc1cccc(C2(C)Nc3ccccc3-c3nc4ccccc4n32)c1 (stereo not drawn) | -5.06 | 5.7 | 27.8 | 16.2 |
| CCCCCC(=O)N1c2ccccc2N=C2CC(c3ccc(OC)c(OC)c3)CC(O)=C2C1c1ccc(C(F)(F)F)cc1 (stereo not drawn) | 50.6 | 76.3 | 32.8 | 60.6 |
| OC(CNC1CCCC1)Cn1c2ccccc2c2ccccc21 (stereo not drawn) | 15.6 | 91.7 | 24.2 | 66 |
| CC(=O)c1sc(NC(=O)Nc2ccc(C)cc2C)nc1C | 30.3 | 63.7 | -2.19 | -29.6 |
| COc1ccc2c(c1)C1(Nc3ccccc3-c3nc4ccccc4n31)C(=O)N2 (stereo not drawn) | 55.7 | 84.8 | 37.6 | 63.5 |
| CCOC(=O)C1=C(C)N=c2sc(=Cc3ccccc3O)c(=O)n2C1c1ccc(OC)c2ccccc12 (stereo not drawn) | -2.21 | 86.4 | 65.8 | 61.1 |
| COc1cccc(NC(=O)Cn2c(C)c(C#N)c3ccccc32)c1 | 17 | 45.2 | -4.97 | 29.8 |
| Cn1c(=O)c2cc(C(=O)NCCCN3CCCCCC3)sc2c2ccccc21 | 13.6 | 27.4 | -1.01 | -0.0726 |
| COc1ccc(N2CCN(C(CNC(=O)CC(C)(C)C)c3ccc4c(c3)OCO4)CC2)cc1 (stereo not drawn) | 31.4 | 24.4 | 42.2 | 25.6 |
| CCN(CC)CCNc1ncnc2c1[nH]c1ccc(Br)cc12 | -15.3 | 61.4 | 12.4 | 27.1 |
| CCOc1ccccc1CN1CCc2nc3cc(C(C)(C)C)nn3c(O)c2C1 | -6.1 | -4.88 | 66.3 | 76.6 |
| CCCCCCn1c(=N)n(CC(O)COc2cccc(C)c2)c2ccccc21 (stereo not drawn) | 23 | 52 | -12.2 | 103 |
| COc1ccc(-c2c(C)nn3c(N)c(C#N)cnc23)cc1OC | -24.1 | 22.9 | 63.6 | 108 |
| COc1ccc(C2C(C(=O)Nc3cccc(OC)c3)c3ccccc3C(=O)N2C2CCCCC2)cc1 (stereo not drawn) | 15.6 | 87.5 | 5.71 | 78.2 |

| Compound | relative % inhibition ([1]; 0.5 µM) [%] | relative % inhibition ([1]; 5 µM) [%] | relative % inhibition ([2]; 0.5 µM) [%] | relative % inhibition ([2]; 5 µM) [%] |
| --- | --- | --- | --- | --- |
| O=C(Nc1ccc(CN2CCOCC2)cc1)c1ccc(-c2ccc(Br)cc2)o1 | 16.2 | -18 | 27.9 | 4.05 |
| Cc1ccc(Nc2nc(NCCO)c3ccccc3n2)cc1C | -7.63 | 84.7 | 38 | 53.9 |
| COc1ccc2c(c1OC)C(=O)N1c3ccccc3N=C(c3ccc(C)cc3)CC21 (stereo not drawn) | 11.7 | 60.6 | -8.16 | 5.82 |
| O=C(NC1CCN(Cc2ccccc2)CC1)c1cc(-c2ccncc2)nc2ccc(Cl)cc12 | 17.7 | 64.3 | -28.1 | -1.38 |
| OC(CNCc1ccccc1)Cn1c2ccccc2c2ccccc21 (stereo not drawn) | 0.736 | 89.9 | 21.5 | 84.7 |
| Oc1ccc2ccccc2c1CNc1nc2ccccc2[nH]1 | 11 | 66.5 | 6.29 | 12 |
| O=C(Nc1ccc(-c2nc3cc(NC(=O)c4ccc(Cl)cc4)ccc3[nH]2)cc1)c1ccc(Cl)cc1 | 6.74 | 48.5 | -5.09 | 24.8 |
| Cc1cc(N2CCCC2)nc(Nc2ccc(NC(=O)CCc3ccccc3)cc2)n1 | 53.7 | 89.6 | 6.75 | 21 |
| COc1ccc(NC(=O)C2c3ccccc3C(=O)N(CC(C)C)C2c2cccs2)cc1 (stereo not drawn) | 52.4 | 102 | 25.7 | 52.6 |
| CCCCC(O)(c1ccc(Cl)cc1)C(CN1CCOCC1)c1ccc(Cl)cc1 (stereo not drawn) | 10.8 | 92.5 | -3.8 | 40.8 |
| Cc1ccc(C2CC(C(F)(F)F)n3nc(C(=O)N4CCN(C(c5ccccc5)c5ccccc5)CC4)cc3N2)cc1 (stereo not drawn) | 3.32 | 13.2 | 17.1 | -7.7 |
| Cn1c(=O)n(C)c2cc(CNCCNc3ccnc4cc(Cl)ccc34)ccc21 | 86.6 | 29.6 | 37.6 | 90.2 |
| Oc1ccc(Cl)cc1CNc1nc2ccccc2[nH]1 | 16.5 | 37.3 | -1.55 | 13.6 |
| COc1cccc(C=Cc2nc(=O)c3ccccc3o2)c1OC | -6.76 | -17.9 | 50.6 | 94 |
| CC(C)(C)c1ccc2c(c1)CN(Cc1ccc(Cl)cc1)CO2 | 9.71 | 98.4 | 27.3 | 54.6 |
| COc1ccc(C(=O)Nc2ccc(Cl)cc2C(=O)Nc2ccncc2)cc1 | -7.22 | 22.3 | -6.74 | 3.3 |
| CCCCc1ccc(NS(=O)(=O)c2cc3c4c(c2)CCN4C(=O)CC3)cc1 | 12.3 | 1.37 | 0.5 | -7.42 |
| O=C(Nc1ccc(-c2nc3ccccc3[nH]2)cc1)c1ccc(Cl)c(Cl)c1 | 14.9 | -3.57 | 0.0958 | -12 |
| CCn1c(CN2CCN(Cc3ccccc3)CC2)nc2cc(NC(=O)c3cccs3)ccc21 | -11.6 | 9.85 | 28.5 | 50.7 |
| CN(C)c1ccc(C=Cc2nc(=O)c3ccccc3o2)cc1 | -10.1 | -23 | 27.4 | 88.2 |
| COc1cc(C(=O)Nc2ccc(-c3nc4ccccc4[nH]3)cc2)cc(OC)c1OC | 22.1 | 42.1 | 20.5 | 9.54 |
| CCOc1cc2c(cc1OCC)C(c1cc(Cl)c(O)c(OCC)c1)NCC2 (stereo not drawn) | 8.41 | 94.7 | 29.4 | 18.2 |
| O=C(c1ccccc1F)N(Cc1ccc(Cl)cc1)c1ccccn1 | -17.2 | -20.6 | 2.03 | 16.8 |
| COc1cccc(NC(=O)[C@H](C(C)C)n2c(=O)[nH]c3ccccc3c2=O)c1 | 70.7 | 97.8 | 35 | 59.9 |

| Compound | relative % inhibition ([1]; 0.5 µM) [%] | relative % inhibition ([1]; 5 µM) [%] | relative % inhibition ([2]; 0.5 µM) [%] | relative % inhibition ([2]; 5 µM) [%] |
| --- | --- | --- | --- | --- |
| COc1ccc(-c2cc(=O)oc3c4c(ccc23)OCN(Cc2ccc(F)cc2)C4)cc1 | -4.17 | 73.2 | 25.1 | 34.8 |
| CN1C=C(c2ccc3ccccc3n2)C(c2c[nH]c3ccccc23)c2ccccc21 (stereo not drawn) | 16.1 | 49.6 | 19.8 | 34.8 |
| CC(=O)NCCc1nc2ccccc2n1Cc1ccc(C(C)C)cc1 | 8.03 | 50.5 | -8.38 | 2.88 |
| Cc1cc(Nc2ccc3ccccc3c2)n2ncnc2n1 | -10.4 | 3.61 | 1.55 | 8.91 |
| CCCCCCC(O)(c1ccc(F)cc1)C(CN1CCOCC1)c1ccccc1 (stereo not drawn) | -0.0307 | 47.2 | 8.28 | 33.1 |
| CCOc1cc2c(cc1OCC)C(c1cc(OC)c(O)cc1Cl)NCC2 (stereo not drawn) | 22.5 | 100 | 25.6 | 48.3 |
| CC(C)OCc1cc(CN2CCN(c3cccc(Cl)c3)CC2)c(O)c2ncccc12 | 10.9 | 96.4 | 8.7 | 98.4 |
| CCOC(=O)c1cn(CC)c2cc(N3CCCCC3)c(F)cc2c1=O | 22 | 17 | 91.5 | 93.5 |
| CCN(CC)CCCNc1nc(-c2ccc(Cl)cc2)nc2ccccc12 | 11.6 | 96.5 | 13.1 | 23.5 |
| COc1ccccc1N1CCN(C(CNS(=O)(=O)c2ccc(Cl)cc2)c2cccnc2)CC1 (stereo not drawn) | -2.86 | 41.8 | -0.978 | 32.7 |
| Clc1ccc2c(N3CCCC3)ccnc2c1 | 21.2 | 65.9 | 11.2 | -4.99 |
| Oc1ccc(-c2nc(-c3ccc4oc5ccc(-c6[nH]c(-c7ccc(O)cc7)nc6-c6ccccc6)cc5c4c3)c(-c3ccccc3)[nH]2)cc1 | 92.1 | 107 | 3.61 | 52.7 |
| COc1cc(OC)c(N(C)C(=O)c2cc3c(s2)-c2ccccc2S(=O)(=O)C3)cc1Cl | 52.2 | 93.9 | 28.5 | 44.6 |
| COc1ccc(C(=O)C(CCC(CNC(C)(C)C)C(=O)c2ccc(OC)cc2)CNC(C)(C)C)cc1 (stereo not drawn) | 62.7 | 94 | 10.9 | 104 |
| Oc1c2c(nc3ccccc13)CCCC2 | 9.29 | -7.51 | 26.9 | 90.8 |
| CCOC(=O)c1cnc2ccc(CC)cc2c1O | -8.43 | 42.6 | 73.6 | 79.8 |
| O=C(Nc1cccc(C(F)(F)F)c1)c1cc(Cl)ccc1O | -0.916 | 104 | 15 | 30.1 |
| CCCCCCc1cc2cc(-c3csc(C=Cc4ccccc4)n3)c(=O)oc2cc1O | 18.9 | 101 | 31.2 | 104 |
| COCCNC(=O)c1ccc(OC2CCN(Cc3ccc(F)c(F)c3)CC2)c(Cl)c1 | 7.61 | -0.414 | 14.2 | 39.9 |
| O=C(Nc1nc(-c2ccccn2)cs1)c1ccccc1Br | 10.8 | 93.2 | -7.93 | 68.6 |
| O=C(Nc1ccc(N2CCN(Cc3ccccc3)CC2)cc1)c1cccs1 | 14.2 | 6.41 | 6.6 | 16.2 |
| Cc1ccnc(NC(c2cccc(OCc3ccccc3)c2)c2ccc3cccnc3c2O)c1 (stereo not drawn) | 14.9 | 96.4 | 9.51 | 57.2 |
| CCCOCc1cc(CN2CCN(c3cccc(Cl)c3)CC2)c(O)c2ncccc12 | 14 | 91.3 | -7.95 | 102 |
| CC1CN(C(=O)c2sc3ccccc3c2Cl)CC(C)O1 (stereo not drawn) | -11.1 | 1.13 | 6.08 | -5.12 |
